Screening results (PubChem)
A selection: hits, their analogues and other compounds. The true share with any hit is near 3.6%.
Mtb FBA inh – inhibitors of M. tuberculosis fructose-bisphosphate aldolase | inhibition, % at 1 µM | AID 588726 | hit rate 2.3% among 360,000 | purified M. tuberculosis FBA, fluorescence read-out;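 further: 0% = vehicle and 100% = reference inhibitor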
Target sequence (P9WQA3 whole entry, looked up): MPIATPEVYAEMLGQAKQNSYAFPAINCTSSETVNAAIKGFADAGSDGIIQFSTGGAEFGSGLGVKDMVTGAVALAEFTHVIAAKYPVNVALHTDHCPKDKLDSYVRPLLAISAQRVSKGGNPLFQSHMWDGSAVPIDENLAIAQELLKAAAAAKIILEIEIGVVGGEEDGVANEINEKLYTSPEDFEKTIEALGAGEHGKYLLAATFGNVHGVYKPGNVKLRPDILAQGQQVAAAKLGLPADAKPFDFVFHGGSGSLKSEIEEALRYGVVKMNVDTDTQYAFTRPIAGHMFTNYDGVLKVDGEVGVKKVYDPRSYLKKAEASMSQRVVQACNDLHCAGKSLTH
Mtb bLac sens – beta-lactam sensitization of Mtb H37Rv. M. tuberculosis H37Rv growth with meropenem, percent inhibition. inhibition, % at 25 µM. hit rate 0.27% among 330,000. AID 434955; call rule not given here;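 further: growth measured after seven days incubation then overnight dye step; 0% = bacteria only wells and 100% = bacteria with antibiotic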
Mtb hypoxia rep – Mtb hypoxia fluorescent reporter inhibition. M. tuberculosis hypoxia-regulated fluorescent reporter, fluorescence. fluorescence inhibition, % (concentration not given with the values). hit rate 0.1% among 300,000. AID 1159583; in the data active means fluorescence inhibition mostly above about 23%, no sharp cut-off; inactive means mostly below about 17%
VHR inh abs – blocks human VHR1 dual specificity phosphatase; recombinant VHR phosphatase, pNPP absorbance; hit rate 0.52% among 290,000; inhibition, % at 13.3 µM; P51452; in the data active means inhibition above about 50%
Target sequence (P51452 whole entry, looked up): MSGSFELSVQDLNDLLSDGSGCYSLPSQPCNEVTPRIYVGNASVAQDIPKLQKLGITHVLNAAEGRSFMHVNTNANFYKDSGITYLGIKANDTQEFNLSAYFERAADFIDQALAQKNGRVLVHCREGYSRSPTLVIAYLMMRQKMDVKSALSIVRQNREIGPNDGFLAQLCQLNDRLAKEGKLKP
GDH-TPI counter-1 – inhibits GDH-TPI coupling enzymes, artifact for Mtb FBA screen. GDH-TPI coupled enzyme counterscreen, NADH absorbance. inhibition, % at 4.8 µM. hit rate 1.2% among 360,000. AID 588335; in the data active means inhibition above about 30%;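 further: 0% = DMSO wells and 100% = wells lacking the enzyme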
Mtb FBA confirm – confirmation of M. tuberculosis fructose-bisphosphate aldolase inhibitors. purified M. tuberculosis FBA, fluorescence read-out. shares compounds with Mtb FBA inh. hit rate 78% among 5,600. inhibition, % at 1 µM. AID 651616;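 further: 0% = vehicle wells and 100% = reference inhibitor wells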
GDH-TPI counter-2 – inhibits GDH-TPI coupling enzymes, flagging Mtb FBA hits; GDH-TPI coupled enzyme counterscreen, fluorescence; hit rate 81% among 5,600; shares compounds with Mtb FBA inh; AID 652141; inhibition, % at 1 µM; in the data active means inhibition above about 10%
* hit, by the source's call; nt = no result given; + = active, no number. Unless noted, no stated cut-off is given here; in the data, active means inhibition above about 27%; inactive means the rest.

SMILES	Mtb FBA inh	Mtb bLac sens	Mtb hypoxia rep	VHR inh abs	GDH-TPI counter-1	Mtb FBA confirm	GDH-TPI counter-2
CC(=O)Nc1sc(N/N=C/c2ccccc2)nc1-c1ccc(C)cc1	1	1	nt	17	6	nt	nt
CC1(C)Cc2c(C#N)c(NCCN3CCOCC3)nc(-c3ccco3)c2CO1	13	-9	2	-2	-4	nt	nt
Cc1ccccc1C1N=C2Oc3ccccc3C=C2C(=O)N1 (stereo unspecified)	96*	nt	nt	nt	nt	70*	52*
Cn1cc(-c2ccc(C(=O)NCc3cccc(Cl)c3)c3occc23)cn1	42*	nt	nt	nt	1	2	-3
CC1(C)CC(=O)c2cc(OCC(=O)NCCCN3CCN(c4ccccc4F)CC3)ccc2O1	15	-8	0	6	13	nt	nt
O=C(COc1ccc2c3c(c(=O)oc2c1)CCC3)NCC1CCC(C(=O)O)CC1 (stereo unspecified)	16	-1	15	11	15	nt	nt
C#CCOCCOCCOCCNc1nc(N2CCOCC2)nc(N2CCN(C(=O)C(Cc3cc4ccccc4[nH]3)n3cc(C(N)C(C)CC)nn3)CC2)n1 (stereo unspecified)	nt	nt	3	nt	nt	nt	nt
O=C(CN1CCOCC1)NN=Cc1ccc(C(=O)O)cc1	nt	nt	2	nt	nt	nt	nt
Nn1c(=O)[nH]c2c([nH]c3ccccc32)c1=O	27*	-4	7	7	-12	107*	86*
CC=C(C)C(=O)OC1c2cc(OC)c(OC)c(OC)c2-c2c(cc3c(c2OC)OCO3)CC(C)[C@]1(C)O (stereo partly specified)	nt	nt	11	nt	nt	nt	nt
Cc1cc(OCC(=O)NCC(O)c2ccccc2)c2c3c(c(=O)oc2c1)CCCC3 (stereo unspecified)	12	-1	6	0	7	nt	nt
Cc1nccc(-c2ccc3c(c2)OCO3)n1	29*	4	4	2	9	68*	48*
CCCCC=CC(NC(=O)CCc1ccccc1)c1ccccc1 (stereo unspecified)	nt	nt	12	nt	nt	nt	nt
Cc1cc(=O)oc2c3c(cc(OCC(=O)NC4CC4)c12)OC(C)(C)CC3	75*	-8	nt	-3	1	52*	29*
Cn1c(=O)c(/C=C/c2ccc(F)cc2)nc2ccccc21	7	nt	-5	30	3	nt	nt
CC(Oc1ccc2ccc(=O)oc2c1)C(=O)N1CCOCC1 (stereo unspecified)	42*	-12	9	nt	0	155*	122*
COc1ccc(C=Nn2c(C)cc(C)c(C(N)=O)c2=O)cc1	nt	nt	12	nt	nt	nt	nt
O=C(c1ccc2c3c(cccc13)CC2)C1CCCN(C(=O)c2ccc[n+]([O-])c2)C1 (stereo unspecified)	29*	1	13	4	16	+	165*
CCN1CCCC1CNC(=O)c1cc2c(OC)cccc2[nH]1 (stereo unspecified)	30*	-4	6	26	-1	61*	34*
NC(=Nc1ccccc1)Nc1ccccc1	2	0	5	11	6	nt	nt
CCCCc1cc(=O)oc2cc(C)cc(OCC(=O)NCc3ccccn3)c12	64*	6	10	34	-6	47*	39*
COc1ccc(-c2cc3c(=O)n(CC(=O)NCc4cccnc4)nc(C)n3n2)cc1	28*	-3	0	8	-3	16	11*
N#CCc1nn2c(-c3ccccc3)ccnc2c1C#N	69*	9	-5	24	14	121*	91*
CCC(C)[C@H](NC(=O)C1CC(=O)N(c2ccc3c(c2)OCCO3)C1)C(=O)NC1CCCC1 (stereo partly specified)	2	2	6	39	-11	nt	nt
c1ccc2c(c1)ccc1[nH]c3c(c12)CCCC3	43*	nt	nt	nt	11	75*	69*
SMILES	Mtb FBA inh	Mtb bLac sens	Mtb hypoxia rep	VHR inh abs	GDH-TPI counter-1	Mtb FBA confirm	GDH-TPI counter-2
O=C(CCCCO)CCCCCCCCC1NC(CO)C(O)C1OC1OC(CO)C(O)C(O)C1O (stereo unspecified)	nt	nt	8	nt	nt	nt	nt
CNC(=S)NN=Cc1cn(CCOc2ccc(OC)cc2)c2ccccc12	nt	nt	2	nt	nt	nt	nt
CCCCc1cc(=O)oc2cc(OC(C)C(=O)NCCN3CCOCC3)ccc12 (stereo unspecified)	13	nt	nt	nt	10	nt	nt
CSc1scc2c1-c1nc(SCC(=O)C(C)(C)C)ncc1CC2	30*	-1	7	-19	-5	67*	48*
COC(=O)C1=C(c2ccc(-c3ccccc3)c(F)c2)C[C@@H]2CC[C@H]1N2C(=O)NCCNC(C)=O	43*	-3	nt	nt	3	45*	38*
CCCC(=O)Nc1ccc2oc(-c3cccnc3)nc2c1	74*	-6	-7	13	3	169*	138*
CC1CN(C(C)CO)C(=O)c2cccc(NC(=O)c3ccc(-c4nccs4)cc3)c2OC1CN(C)C(=O)Nc1cccc2ccccc12 (stereo unspecified)	nt	nt	-9	nt	nt	nt	nt
COc1cccc(/C=N/NC(=O)CNC(=O)C2COc3ccccc3O2)c1O (stereo unspecified)	2	nt	nt	1	10	nt	nt
CC(=NNc1nc(-c2ccccc2)c(CC(=O)O)s1)c1ccccc1	nt	nt	7	nt	nt	nt	nt
CC1CN(c2oc(-c3ccco3)nc2C#N)CC(C)O1 (stereo unspecified)	88*	-5	-3	2	14	138*	93*
COc1ccc2cc(C(=O)c3ccccc3)c(=O)oc2c1	0	2	3	32	17	nt	nt
CCCCn1c(NC(=O)c2ccco2)c(S(=O)(=O)c2ccc(C)cc2)c2nc3ccccc3nc21	96*	nt	7	29	23	73*	47*
O=c1nc(-c2ccccc2)n(-c2ccc(Cl)cc2)[nH]1	28*	2	5	-1	-2	128*	105*
COc1ccc(C=NNC(=O)c2ccn[nH]2)cc1COc1ccc(Cl)cc1	nt	nt	9	nt	nt	nt	nt
CC(CC(=O)Nc1ccc2c(c1)OCCO2)=NNC(=O)C(=O)Nc1ccccc1C	nt	nt	0	nt	nt	nt	nt
CCCn1c(=N)c(C#N)cc2c(=O)n3ccccc3nc21	34*	-2	nt	33	0	75*	68*
COc1ccc(CCNC(=O)COC(=O)c2ccco2)cc1OC	-11	-6	14	35	-11	nt	nt
COc1ccc(CNC(=O)c2c([S-])n(-c3ccc(C)cc3)c3cccc[n+]23)cc1	36*	6	7	26	5	70*	97*
CCCCc1cc(=O)oc2cc(C)cc(OC(C)C(=O)NCc3ccccn3)c12 (stereo unspecified)	63*	3	7	11	10	153*	122*
